Source: article PMC7826789 (International Journal of Molecular Sciences, 2021)

What follows are compounds tested on BRAF.

Kinases covered, BRAF:
COC(=O)c1c(-c2ccccc2)c2cc(OC)ccc2c(=O)n1Cc1ccccc1 [TPKI-97]
O=C(Nc1cccc(-c2nn3ncccc3c2-c2ccnc(Nc3cccnc3)n2)c1)c1c(F)cccc1F [GSK312879]
CN(C)CCOc1ccc(-c2nc(-c3ccc4c(c3)CC/C4=N\O)c(-c3ccncc3)[nH]2)cc1 [SB-590885]
CN(C)CCN(C)C(=O)c1cc(-c2ccncc2)c(-c2ccc(Cl)c(O)c2)o1 [SB-710397]
CCCS(=O)(=O)Nc1ccc(F)c(-n2cc(-c3cncc(OC)c3)nn2)c1F [BI00865461]
